This is an account of results in PubChem BioAssay.

Values without a mark were called inactive. For some of these results: Entries with a potency or affinity are not part of this list. The source made the active and inactive calls. Unless noted, the rule behind the calls is not given here.

Assay [1] is described as follows: antimalarial activity against Dd2 strain (AID 2302;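 active = growth inhibition above 50% at the single 2 µM test dose, taken to imply half-maximal potency below 2 µM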;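 note: 0% = DMSO untreated growth and 100% = chloroquine plus artemisinin killed control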). The conditions noted are these: P. falciparum Dd2 in RBCs, LDH growth readout, 72 h; at 2 µM; active compounds read high.
A short description of assay [2]: human hepatoma cell viability loss – ATP luminescence, cytotoxicity control for P. falciparum antimalarial project, primary screen (AID 2303;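 active = inhibition above 50%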;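 note: 0% = DMSO wells and 100% = digitonin-killed cells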). The note with it: HepG2 viability, 24-48 h, at 10 µM, active compounds read high.
Assay [3] addresses L-lactate dehydrogenase (Plasmodium falciparum (isolate CDC / Honduras)) (UniProt Q27743). As to the kind of experiment: PfLDH activity inhibition – cell lysate, 3D7 strain, counter-screen for P. falciparum growth inhibition project (AID 2304).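 Note: 0% = vehicle and 100% = reference inhibitor.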 The note with it: P. falciparum 3D7 crude extract, LDH APAD/NBT absorbance; at 2 µM; active compounds read high. In general terms: A counterscreen serves to expose hits that act by an unwanted route or on another target.

A short description of assay [4]: inhibition of 3D7 malaria parasite growth – strain 3D7 (AID 2306).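 Note: 0% = DMSO wells and 100% = chloroquine plus artemisinin control wells.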 The note with it: P. falciparum 3D7 erythrocytic growth, LDH absorbance, 72 h; at 2 µM; active compounds read high.
Assay [5] has as its target Calcium-dependent protein kinase 1 (Plasmodium falciparum (isolate 3D7)) (UniProt P62344). As to the kind of experiment: PfCDPK1 kinase inhibitors, biochemical, TCAMS library (AID 1159585; cut-off not given, nearly all actives have IC50 up to about 0.98 µM;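 note: inhibitors leave more ATP so luminescence rises with inhibition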). The conditions noted are these: recombinant PfCDPK1, Kinase-Glo ATP depletion luminescence. A general note: Kinase-Glo reads ATP consumption through a luciferase reaction.
Assay [6] addresses Plasmodium falciparum protein kinase 6 (PK6, PF3D7_1337100) (UniProt Q8IDW1). Kind of assay: PfPK6 kinase inhibitors, biochemical, TCAMS library (AID 1159586). The conditions noted are these: recombinant PfPK6, Kinase-Glo ATP depletion luminescence.
The target of assay [7] is Protein kinase 7 (PK7), Plasmodium falciparum 3D7 (PF3D7_0213400) (UniProt Q7YTF7). Kind of assay: inhibition of Plasmodium PK7 catalytic activity – biochemical, TCAMS antimalarial set, Kinase-Glo luminescence (AID 1159587). The note with it: recombinant PfPK7, Kinase-Glo ATP depletion luminescence.
The target of assay [8] is Calcium-dependent protein kinase 4 (Plasmodium falciparum (isolate 3D7)) (UniProt Q8IBS5). Kind of assay: PfCDPK4 kinase inhibitors, biochemical, TCAMS library (AID 1159588; cut-off not given, nearly all actives have IC50 up to about 0.91 µM). The note with it: recombinant PfCDPK4, Kinase-Glo ATP depletion luminescence.
Chain of Calcium-dependent protein kinase 4 (Plasmodium falciparum (isolate 3D7)) (Q8IBS5 whole entry, looked up): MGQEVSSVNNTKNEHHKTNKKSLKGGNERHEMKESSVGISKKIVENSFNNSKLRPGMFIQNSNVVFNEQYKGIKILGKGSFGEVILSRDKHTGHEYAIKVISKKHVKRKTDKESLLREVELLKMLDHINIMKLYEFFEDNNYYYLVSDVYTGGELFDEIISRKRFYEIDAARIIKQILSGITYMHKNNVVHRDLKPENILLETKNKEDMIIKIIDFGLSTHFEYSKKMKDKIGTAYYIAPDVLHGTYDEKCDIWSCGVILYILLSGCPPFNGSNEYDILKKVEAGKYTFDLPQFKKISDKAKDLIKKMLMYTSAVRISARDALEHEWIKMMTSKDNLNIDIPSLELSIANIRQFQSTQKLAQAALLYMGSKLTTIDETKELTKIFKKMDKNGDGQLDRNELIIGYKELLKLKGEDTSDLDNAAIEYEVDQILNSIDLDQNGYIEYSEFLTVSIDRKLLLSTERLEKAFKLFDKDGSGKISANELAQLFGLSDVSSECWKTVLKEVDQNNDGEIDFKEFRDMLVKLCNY

Chain of Plasmodium falciparum protein kinase 6 (PK6, PF3D7_1337100) (Q8IDW1 1-305): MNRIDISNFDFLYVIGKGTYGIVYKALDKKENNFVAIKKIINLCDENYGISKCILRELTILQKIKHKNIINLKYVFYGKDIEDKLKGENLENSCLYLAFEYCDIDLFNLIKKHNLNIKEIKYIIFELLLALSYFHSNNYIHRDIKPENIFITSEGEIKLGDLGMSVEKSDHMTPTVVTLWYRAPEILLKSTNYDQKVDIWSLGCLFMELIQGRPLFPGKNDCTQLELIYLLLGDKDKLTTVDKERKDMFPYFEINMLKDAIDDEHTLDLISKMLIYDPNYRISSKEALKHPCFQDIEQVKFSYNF
Chain of Calcium-dependent protein kinase 1 (Plasmodium falciparum (isolate 3D7)) (P62344 whole entry, looked up): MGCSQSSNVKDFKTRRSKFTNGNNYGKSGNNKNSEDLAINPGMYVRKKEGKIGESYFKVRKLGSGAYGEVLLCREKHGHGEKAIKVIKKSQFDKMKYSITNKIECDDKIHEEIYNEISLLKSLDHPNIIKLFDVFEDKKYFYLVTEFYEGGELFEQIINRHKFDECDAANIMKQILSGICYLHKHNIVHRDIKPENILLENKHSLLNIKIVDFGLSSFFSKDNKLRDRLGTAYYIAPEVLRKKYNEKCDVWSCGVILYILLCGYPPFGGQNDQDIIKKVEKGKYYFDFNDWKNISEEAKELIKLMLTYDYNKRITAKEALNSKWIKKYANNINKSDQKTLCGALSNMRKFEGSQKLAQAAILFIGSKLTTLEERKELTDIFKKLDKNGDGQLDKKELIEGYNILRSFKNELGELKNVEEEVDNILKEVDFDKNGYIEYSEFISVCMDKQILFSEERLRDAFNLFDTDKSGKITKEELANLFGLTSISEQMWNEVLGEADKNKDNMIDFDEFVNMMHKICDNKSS
Chain of L-lactate dehydrogenase (Plasmodium falciparum (isolate CDC / Honduras)) (Q27743 whole entry, looked up): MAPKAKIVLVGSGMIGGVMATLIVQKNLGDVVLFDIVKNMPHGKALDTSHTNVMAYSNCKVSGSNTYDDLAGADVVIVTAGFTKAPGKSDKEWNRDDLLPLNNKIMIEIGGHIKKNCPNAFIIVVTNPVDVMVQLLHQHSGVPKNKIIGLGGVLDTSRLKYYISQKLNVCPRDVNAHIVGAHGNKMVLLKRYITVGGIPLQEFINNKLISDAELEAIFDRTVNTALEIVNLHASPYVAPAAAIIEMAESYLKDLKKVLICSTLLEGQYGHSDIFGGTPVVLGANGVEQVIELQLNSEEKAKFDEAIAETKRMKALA
Chain of Protein kinase 7 (PK7), Plasmodium falciparum 3D7 (PF3D7_0213400) (Q7YTF7 1-343): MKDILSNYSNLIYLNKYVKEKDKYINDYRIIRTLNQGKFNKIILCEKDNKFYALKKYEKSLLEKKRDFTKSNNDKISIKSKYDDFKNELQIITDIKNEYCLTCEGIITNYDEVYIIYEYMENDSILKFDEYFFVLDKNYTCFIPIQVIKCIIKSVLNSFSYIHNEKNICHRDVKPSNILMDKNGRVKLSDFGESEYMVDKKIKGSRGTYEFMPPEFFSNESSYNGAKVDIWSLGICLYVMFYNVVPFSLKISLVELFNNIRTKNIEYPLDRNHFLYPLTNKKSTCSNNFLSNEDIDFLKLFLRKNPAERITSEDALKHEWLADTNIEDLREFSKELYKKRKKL

The inhibition is the drop in the measured response relative to a control, in per cent. Regarding `CCC1(C)CC(CCNCc2ccccc2O)(c2ccc(C)cc2)CCO1` (stereo unspecified), the growth inhibition in assay [1] is 66% (active); in assay [4], 97% (active). For the same compound, the inhibition is 9% in assay [2] and -7% in assay [3]. Further, the result in assay [5], in assay [6], in assay [7] and in assay [8] was inactive.

On to `CCOC(C(=O)OCC1CCCN1C(C)C)(c1ccccc1)c1ccccc1` (stereo unspecified), for which the growth inhibition is 2% in assay [1] and 98% (active) in assay [4]. For the same compound, the inhibition in assay [2] is -1%; in assay [3], -3%. Moreover, the result in assay [5], in assay [6], in assay [7] and in assay [8] was inactive.

On to `Oc1ccc(Cl)cc1CN1CCC(CCOC(c2ccccc2)c2ccccc2)CC1`, for which the growth inhibition in assay [1] was 99% (active); in assay [4], 98% (active). Besides, the inhibition in assay [2] was 14%; in assay [3] it was 4%. Further, the outcome in assay [5], in assay [6], in assay [7] and in assay [8] was inactive.

Take `CC[C@H]1CN2CC[C@@H]1C[C@H]2[C@H](O)c1cc(-c2cc(Cl)cc(Cl)c2)nc2ccc(OC)cc12`: the growth inhibition in assay [1] was 97% (active); in assay [4], 99% (active). Besides, the figures for the inhibition in assay [2] and in assay [3] were 0% and -1%, respectively. Besides, the outcome in assay [5], in assay [6], in assay [7] and in assay [8] was inactive.

With `O=C(NC1CCN(CC2(c3ccc(Cl)cc3)CCC2)CC1)c1ccn[nH]1`, the growth inhibition in assay [1] was 43%; in assay [4] it was 96% (active). For the same compound, the inhibition is -7% in assay [2] and -3% in assay [3]. Moreover, the outcome in assay [5], in assay [6], in assay [7] and in assay [8] was inactive.

Take `CN1CC=C(c2c[nH]c3ccc(Oc4ccccc4)cc23)CC1`: the growth inhibition in assay [1] and in assay [4] was 98% (active) throughout. For the same compound, the inhibition in assay [2] was 40%; in assay [3], -7%. The outcome in assay [5], in assay [6], in assay [7] and in assay [8] was inactive.

Regarding `CN(c1cc(NC(=O)c2ccc(F)cc2)ccn1)C1CCN(Cc2cccc(F)c2)CC1`, the growth inhibition in assay [1] is 97% (active); in assay [4], 100% (active). Besides, the values for the inhibition in assay [2] and in assay [3] were 13% and 5%, respectively. Also, the outcome in assay [5], in assay [6], in assay [7] and in assay [8] was inactive.

Take `CCCc1ccc2c(c1O)CCC(N(CCC)CCC)C2` (stereo unspecified): the growth inhibition is 23% in assay [1] and 90% (active) in assay [4]. Also, the inhibition in assay [2] was -3%; in assay [3], 3%. In addition, the result in assay [5], in assay [6], in assay [7] and in assay [8] was inactive.

Regarding `O=C(NC1CCC(CN2CCC(c3c[nH]c4ccccc34)CC2)CC1)c1ccc(-c2cc(C(F)(F)F)ccc2Cl)o1` (stereo unspecified), the growth inhibition is 34% in assay [1] and 102% (active) in assay [4]. Further, the inhibition in assay [2] was 5%; in assay [3], 3%. In addition, the result in assay [5], in assay [6], in assay [7] and in assay [8] was inactive.

For the compound `Cc1ccc2c(C3=CCN(CCCCC4(C)C(=O)Nc5c(F)cccc54)CC3)c(C)[nH]c2c1` (stereo unspecified), the growth inhibition in assay [1] was 89% (active); in assay [4], 95% (active). Moreover, the results for the inhibition in assay [2] and in assay [3] were 5% and -4%, respectively. Moreover, the outcome in assay [5], in assay [6], in assay [7] and in assay [8] was inactive.

With `COc1ccc(CC(C)NCC(O)c2cccc(C(F)(F)F)c2)cc1F` (stereo unspecified), the results for the growth inhibition in assay [1] and in assay [4] were 65% (active) and 91% (active), respectively. Besides, the results for the inhibition in assay [2] and in assay [3] were -4% and -8%, respectively. Besides, the result in assay [5], in assay [6], in assay [7] and in assay [8] was inactive.

In the case of `O=C(/C=C/c1ccc(O)cc1)NC1CCC(CN2CCC(c3c[nH]c4ccccc34)CC2)CC1` (stereo unspecified), the growth inhibition in assay [1] was 51% (active); in assay [4] it was 99% (active). Further, the inhibition in assay [2] was 21%; in assay [3] it was -7%. Also, the outcome in assay [5], in assay [6], in assay [7] and in assay [8] was inactive.

For `CC[C@H]1CN2CC[C@H]1C[C@H]2[C@H](O)c1cc(-c2ccc(C)cc2)nc2ccc(OC)cc12`, the growth inhibition in assay [1] and in assay [4] was 99% (active) in each case. In addition, the inhibition in assay [2] is 22%; in assay [3], 6%. Also, the outcome in assay [5], in assay [6], in assay [7] and in assay [8] was inactive.

For `O=C(/C=C/c1ccc(Cl)c(Cl)c1)NC1CCC(CN2CC[C@H](c3c[nH]c4ccccc34)[C@@H](O)C2)CC1` (stereo partly specified), the growth inhibition in assay [1] was 87% (active); in assay [4], 101% (active). For the same compound, the inhibition in assay [2] is 30%; in assay [3], -7%. Besides, the outcome in assay [5], in assay [6], in assay [7] and in assay [8] was inactive.

For `COc1ccc(CN2CCN(CCOC(c3ccccc3)c3ccc(Cl)cc3)CC2)c(O)c1` (stereo unspecified), the growth inhibition is 98% (active) in assay [1] and 99% (active) in assay [4]. Further, the inhibition in assay [2] is 12%; in assay [3], 0%. The result in assay [5], in assay [6], in assay [7] and in assay [8] was inactive.

In the case of `CC(Cc1ccc(OCCCCOc2ccccc2)cc1)NCCc1ccccc1Cl` (stereo unspecified), the growth inhibition in assay [1] was 58% (active); in assay [4], 97% (active). For the same compound, the inhibition was 100% (active) in assay [2] and 1% in assay [3]. The outcome in assay [5], in assay [6], in assay [7] and in assay [8] was inactive.

Regarding `COC(=O)c1ccc(CC(C)NCC(O)c2cccc(C(F)(F)F)c2)cc1C` (stereo unspecified), the growth inhibition was 74% (active) in assay [1] and 93% (active) in assay [4]. Besides, the inhibition in assay [2] is 6%; in assay [3], 2%. The outcome in assay [5], in assay [6], in assay [7] and in assay [8] was inactive.
